# Laboratory results published in the supplement of paper PMC8728848.
# Many of the other results were omitted from the sample, so the strongest signals are more common in it than they were.
# B1: Cohesin-marm-DC-ASGPR-CRD (protein)
# chain: LDITSHHHHHHDDLDAVRIKVDTVNAKPGDTVRIPVRFSGIPSKGIANCDFVYSYDPNVLEIIEIEPGDIIVDPNPDKSFDTAVYPDRKIIVFLFAEDSGTGAYAITKDGVFATIVAKVKEGAPNGLSVIKFVEVGGFANNDLVEQKTQFFDGGVNVGDTTEPATPTTPVTTPTTTDDLDAASCPINWVEHQGSCYWFSRSGKTWPEAERYCQLENTHLVVINSREEQNFVQAHLGSAYTWMGLSDPEGVWKWVDGTDYSSGFQNWKPGQPDDWQGHGLGGGEDCAHFHPDGRWNDDVCQRSYHWVCEAGLTQASQDSH
# Tests used:
# Experiment in all cases: glycan array binding signal (z-score within array); higher = stronger binding
# Conditions in all cases: glycan notation: IUPAC condensed, linker removed
# Fuc(a1-2)Gal(b1-3)GalNAc = molecular target: Fuc(a1-2)Gal(b1-3)GalNAc
# Procedure, shortened: (§1)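 The Consortium for Functional Glycomics database supplied 3228 glycan arrays, of which those lacking an available protein sequence were dropped. The binding signal, a within-array Z-score, was averaged across arrays of the same protein sequence and across linkers. Negative scores can be read as non-binding.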
# [1] = molecular target: Fuc(a1-2)Gal(b1-3)[Fuc(a1-4)]GlcNAc(b1-3)[Gal(b1-4)GlcNAc(b1-6)]Gal(b1-4)Glc
# Procedure, shortened: as §1
# [2] = molecular target: Fuc(a1-2)[Gal(a1-3)]Gal(b1-4)GlcNAc(b1-6)GalNAc
# Procedure, shortened: as §1
# [3] = molecular target: Fuc(a1-2)[GalNAc(a1-3)]Gal(b1-3)GalNAc(a1-3)[Fuc(a1-2)]Gal(b1-4)GlcNAc
# Procedure, shortened: as §1
# [4] = molecular target: Fuc(a1-2)[GalNAc(a1-3)]Gal(b1-3)GlcNAc
# Procedure, shortened: as §1
# [5] = molecular target: Fuc(a1-2)[GalNAc(a1-3)]Gal(b1-3)GlcNAc(b1-6)GalNAc
# Procedure, shortened: as §1
# [6] = molecular target: Fuc(a1-2)[GalNAc(a1-3)]Gal(b1-4)GlcNAc(b1-3)Gal(b1-4)GlcNAc
# Procedure, shortened: as §1
# [7] = molecular target: Fuc(a1-2)[GalNAc(a1-3)]Gal(b1-4)GlcNAc(b1-3)Gal(b1-4)GlcNAc(b1-3)Gal(b1-4)GlcNAc
# Procedure, shortened: as §1
# [8] = molecular target: Fuc(a1-2)[GalNAc(a1-3)]Gal(b1-4)GlcNAc(b1-6)GalNAc
# Procedure, shortened: as §1
# [9] = molecular target: Fuc(a1-2)[GalNAc(a1-3)]Gal(b1-4)[Fuc(a1-3)]GlcNAc
# Procedure, shortened: as §1
# [10] = molecular target: Gal(a1-3)Gal(b1-3)GlcNAc(b1-6)GalNAc
# Procedure, shortened: as §1
# Gal(a1-3)Gal(b1-4)Glc = molecular target: Gal(a1-3)Gal(b1-4)Glc
# Procedure, shortened: as §1
# Gal(a1-4)GlcNAc = molecular target: Gal(a1-4)GlcNAc
# Procedure, shortened: as §1
# [11] = molecular target: Gal(b1-3)GlcNAc(b1-6)[Gal(b1-3)]GalNAc
# Procedure, shortened: as §1
# Gal(b1-4)Glc6S = molecular target: Gal(b1-4)Glc6S
# Procedure, shortened: as §1
# Gal(b1-4)GlcNAc(b1-2)Man = molecular target: Gal(b1-4)GlcNAc(b1-2)Man
# Procedure, shortened: as §1
# [12] = molecular target: Gal(b1-4)GlcNAc(b1-2)[Gal(b1-4)GlcNAc(b1-4)]Man(a1-3)[Gal(b1-4)GlcNAc(b1-2)Man(a1-6)]Man(b1-4)GlcNAc(b1-4)GlcNAc
# Procedure, shortened: as §1
# [13] = molecular target: Gal(b1-4)GlcNAc(b1-2)[Gal(b1-4)GlcNAc(b1-4)]Man(a1-3)[GlcNAc(b1-4)][Gal(b1-4)GlcNAc(b1-2)[Gal(b1-4)GlcNAc(b1-6)]Man(a1-6)]Man(b1-4)GlcNAc(b1-4)GlcNAc
# Procedure, shortened: as §1
# [14] = molecular target: Gal(b1-4)GlcNAc(b1-3)Gal(b1-4)GlcNAc(b1-3)Gal(b1-4)GlcNAc(b1-2)Man(a1-3)[Gal(b1-4)GlcNAc(b1-3)Gal(b1-4)GlcNAc(b1-3)Gal(b1-4)GlcNAc(b1-2)Man(a1-6)]Man(b1-4)GlcNAc(b1-4)[Fuc(a1-6)]GlcNAc
# Procedure, shortened: as §1
# [15] = molecular target: Gal(b1-4)GlcNAc(b1-6)[Gal(b1-4)GlcNAc(b1-3)]GalNAc
# Procedure, shortened: as §1
# [16] = molecular target: Gal3S(b1-4)[Fuc(a1-3)]GlcNAc6S
# Procedure, shortened: as §1
# Gal3S4S(b1-4)GlcNAc = molecular target: Gal3S4S(b1-4)GlcNAc
# Procedure, shortened: as §1
# GalNAc3S(b1-4)GlcNAc = molecular target: GalNAc3S(b1-4)GlcNAc
# Procedure, shortened: as §1
# GalNAc6S(b1-4)GlcNAc = molecular target: GalNAc6S(b1-4)GlcNAc
# Procedure, shortened: as §1
# [17] = molecular target: GlcNAc(b1-2)Man(a1-3)[GlcNAc(b1-2)Man(a1-6)]Man(b1-4)GlcNAc(b1-4)GlcNAc
# Procedure, shortened: as §1
# GlcNAc(b1-6)GalNAc = molecular target: GlcNAc(b1-6)GalNAc
# Procedure, shortened: as §1
# Kdn(a2-3)Gal(b1-3)GalNAc = molecular target: Kdn(a2-3)Gal(b1-3)GalNAc
# Procedure, shortened: as §1
# [18] = molecular target: Man(a1-2)Man(a1-3)[Man(a1-2)Man(a1-6)]Man
# Procedure, shortened: as §1
# [19] = molecular target: Man(a1-3)[Man(a1-6)]Man(a1-6)[Man(a1-3)]Man(b1-4)GlcNAc(b1-4)GlcNAc
# Procedure, shortened: as §1
# [20] = molecular target: Neu5Ac(a2-3)Gal(b1-3)GlcNAc(b1-3)Gal(b1-3)GlcNAc
# Procedure, shortened: as §1
# [21] = molecular target: Neu5Ac(a2-3)Gal(b1-3)GlcNAc(b1-4)Gal(b1-4)Glc
# Procedure, shortened: as §1
# [22] = molecular target: Neu5Ac(a2-3)Gal(b1-4)GlcNAc(b1-2)Man(a1-3)[GlcNAc(b1-4)][Neu5Ac(a2-3)Gal(b1-4)GlcNAc(b1-2)Man(a1-6)]Man(b1-4)GlcNAc(b1-4)GlcNAc
# Procedure, shortened: as §1
# [23] = molecular target: Neu5Ac(a2-3)Gal(b1-4)GlcNAc(b1-2)Man(a1-3)[Neu5Ac(a2-3)Gal(b1-4)GlcNAc(b1-2)Man(a1-6)]Man(b1-4)GlcNAc(b1-4)[Fuc(a1-6)]GlcNAc
# Procedure, shortened: as §1
# [24] = molecular target: Neu5Ac(a2-3)Gal(b1-4)GlcNAc(b1-2)[Neu5Ac(a2-3)Gal(b1-4)GlcNAc(b1-6)]Man(a1-6)[Neu5Ac(a2-3)Gal(b1-4)GlcNAc(b1-2)Man(a1-3)]Man(b1-4)GlcNAc(b1-4)GlcNAc
# Procedure, shortened: as §1
# [25] = molecular target: Neu5Ac(a2-3)Gal(b1-4)[Fuc(a1-3)]GlcNAc(b1-3)Gal(b1-4)GlcNAc
# Procedure, shortened: as §1
# [26] = molecular target: Neu5Ac(a2-3)Gal6S(b1-4)GlcNAc
# Procedure, shortened: as §1
# Neu5Ac(a2-3)GalNAc = molecular target: Neu5Ac(a2-3)GalNAc
# Procedure, shortened: as §1
# Neu5Ac(a2-6)Gal(b1-4)Glc = molecular target: Neu5Ac(a2-6)Gal(b1-4)Glc
# Procedure, shortened: as §1
# [27] = molecular target: Neu5Ac(a2-6)Gal(b1-4)GlcNAc(b1-2)Man(a1-6)Man(b1-4)GlcNAc(b1-4)GlcNAc
# Procedure, shortened: as §1
# [28] = molecular target: Neu5Ac(a2-6)Gal(b1-4)GlcNAc(b1-2)[Neu5Ac(a2-6)Gal(b1-4)GlcNAc(b1-4)]Man(a1-3)[GlcNAc(b1-4)][Neu5Ac(a2-6)Gal(b1-4)GlcNAc(b1-4)Man(a1-6)]Man(b1-4)GlcNAc(b1-4)GlcNAc
# Procedure, shortened: as §1
# [29] = molecular target: Neu5Ac(a2-6)Gal(b1-4)GlcNAc(b1-3)Gal(b1-4)GlcNAc
# Procedure, shortened: as §1
# [30] = molecular target: Neu5Ac(a2-6)Gal(b1-4)GlcNAc(b1-3)Gal(b1-4)GlcNAc(b1-3)GalNAc
# Procedure, shortened: as §1
# Neu5Ac(a2-6)GalNAc = molecular target: Neu5Ac(a2-6)GalNAc
# Procedure, shortened: as §1
# [31] = molecular target: Neu5Ac(a2-8)Neu5Ac(a2-8)Neu5Ac(a2-8)Neu5Ac(a2-3)[GalNAc(b1-4)]Gal(b1-4)Glc
# Procedure, shortened: as §1
# [32] = molecular target: Neu5Ac9Ac(a2-3)Gal(b1-4)GlcNAc
# Procedure, shortened: as §1
# [33] = molecular target: Neu5Gc(a2-8)Neu5Gc(a2-6)Gal(b1-4)GlcNAc
# Procedure, shortened: as §1
binder,measurement,setting,value
B1,glycan array binding signal (z-score),Fuc(a1-2)Gal(b1-3)GalNAc,-0.443
same,glycan array binding signal (z-score),[1],-0.444
same,glycan array binding signal (z-score),[2],-0.449
same,glycan array binding signal (z-score),[3],3.71
same,glycan array binding signal (z-score),[4],2.96
same,glycan array binding signal (z-score),[5],2.04
same,glycan array binding signal (z-score),[6],2.91
same,glycan array binding signal (z-score),[7],2.99
same,glycan array binding signal (z-score),[8],2.6
same,glycan array binding signal (z-score),[9],3.78
same,glycan array binding signal (z-score),[10],2.92
same,glycan array binding signal (z-score),Gal(a1-3)Gal(b1-4)Glc,-0.398
same,glycan array binding signal (z-score),Gal(a1-4)GlcNAc,-0.402
same,glycan array binding signal (z-score),[11],-0.041
same,glycan array binding signal (z-score),Gal(b1-4)Glc6S,-0.377
same,glycan array binding signal (z-score),Gal(b1-4)GlcNAc(b1-2)Man,3.13
same,glycan array binding signal (z-score),[12],-0.44
same,glycan array binding signal (z-score),[13],-0.305
same,glycan array binding signal (z-score),[14],-0.304
same,glycan array binding signal (z-score),[15],-0.405
same,glycan array binding signal (z-score),[16],-0.069
same,glycan array binding signal (z-score),Gal3S4S(b1-4)GlcNAc,-0.425
same,glycan array binding signal (z-score),GalNAc3S(b1-4)GlcNAc,-0.449
same,glycan array binding signal (z-score),GalNAc6S(b1-4)GlcNAc,3
same,glycan array binding signal (z-score),[17],-0.449
same,glycan array binding signal (z-score),GlcNAc(b1-6)GalNAc,2.94
same,glycan array binding signal (z-score),Kdn(a2-3)Gal(b1-3)GalNAc,-0.362
same,glycan array binding signal (z-score),[18],-0.447
same,glycan array binding signal (z-score),[19],-0.452
same,glycan array binding signal (z-score),[20],-0.433
same,glycan array binding signal (z-score),[21],-0.449
same,glycan array binding signal (z-score),[22],-0.448
same,glycan array binding signal (z-score),[23],-0.449
same,glycan array binding signal (z-score),[24],-0.331
same,glycan array binding signal (z-score),[25],-0.388
same,glycan array binding signal (z-score),[26],-0.447
same,glycan array binding signal (z-score),Neu5Ac(a2-3)GalNAc,-0.435
same,glycan array binding signal (z-score),Neu5Ac(a2-6)Gal(b1-4)Glc,-0.421
same,glycan array binding signal (z-score),[27],-0.446
same,glycan array binding signal (z-score),[28],-0.368
same,glycan array binding signal (z-score),[29],-0.46
same,glycan array binding signal (z-score),[30],-0.378
same,glycan array binding signal (z-score),Neu5Ac(a2-6)GalNAc,3.16
same,glycan array binding signal (z-score),[31],3.12
same,glycan array binding signal (z-score),[32],-0.447
same,glycan array binding signal (z-score),[33],-0.447
